Screening data: PubChem BioAssay, National Center for Advancing Translational Sciences (NCATS)
A selection: hits, their analogues and other compounds. The true share with any hit is near 10%.
KinaseGlo FLuc = Kinase-Glo luciferase inhibition (counter-screen); Q27757; Kinase-Glo luciferase, ATP luminescence, 8 min; Potency, µM (highest dose often 38.3 µM), for inactives: top-dose activity change, negative = inhibition, most hits filed as inhibitors; 200,000 tested, 0.28% active; AID 1379; active means well fitted inhibition curve with a large enough effect; inconclusive means small, poorly fitted or top-dose-only effect; further: potency means the concentration at half of the fitted maximal effect; nearly all actives have a fitted effect of over 60% in size
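Light output from Kinase-Glo luciferase with luciferin and 10 uM ATP in 50 mM imidazole pH 7.2, KCl, MgCl2, Tween 20, BSA; compound pin-delivered, 8-min ambient incubation, then luminescence read.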
HPGD block = HPGD (human) dehydrogenase inhibition; P15428; 150,000 tested, 4.3% active; purified HPGD, NADH fluorescence kinetic, PGE2 substrate; Potency, µM, for inactives: top-dose activity change, negative = inhibition, actives largely listed as inhibitors; further: potency means the concentration at half of the fitted maximal effect
Target sequence (P15428 whole entry, looked up): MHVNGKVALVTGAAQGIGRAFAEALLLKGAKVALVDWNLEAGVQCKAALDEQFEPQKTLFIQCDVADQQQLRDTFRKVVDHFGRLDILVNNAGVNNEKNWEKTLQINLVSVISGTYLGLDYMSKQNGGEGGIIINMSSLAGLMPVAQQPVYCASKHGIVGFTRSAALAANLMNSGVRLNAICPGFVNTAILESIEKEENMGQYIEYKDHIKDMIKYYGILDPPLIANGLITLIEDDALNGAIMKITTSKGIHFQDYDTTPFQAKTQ
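NADH formation kinetics: reaction with 30 uM PGE2 and 1 mM NAD+ (final), 20 nM enzyme, Tris-HCl pH 8 with Tween 20, after 15 min compound preincubation at room temperature. Fluorescence change, last versus first of five reads.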
PNC inhibitor = blocks assembly of the perinucleolar compartment; PC3M PTB-GFP, PNC prevalence imaging, 16 h; stronger effect = lower value; activity change (PNC), negative = inhibition, % at 10 µM; 140,000 tested, 3.1% active; AID 2417;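 active means readout at or below -70, meaning at least 70% loss of cells showing the perinucleolar compartment, a nuclear body marking cancer cells; inconclusive means readout between -30 and a set limit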;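 further: plate controls were DMSO wells for no effect and camptothecin positive control wells for full effect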
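Compounds are pinned in duplicate onto adhered PC3M cells stably expressing GFP-tagged PTB and incubated 16 h at 37 C. Cells are then fixed, nuclei stained with Hoechst, and PNC-positive cells counted.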
IMPase inh = membrane-permeable compound that blocks inositol monophosphatase. P97697. CHO-M1 cells, IP1 accumulation, HTRF TR-FRET ratio. inhibition (IP1 accumulation), % at 46.1 µM. 120,000 tested, under 10 active; active means well fitted curve in the direction sought with a large enough effect in the signal ratio, not every such curve was filed as active; inconclusive means small, poorly fitted or top-dose-only effect, or a change in a side signal; inactive means no such curve, though single readings can be large or run the other way; the % refers to the signal ratio;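 further: cells stimulated with carbachol in lithium chloride buffer; plate controls were DMSO basal wells for no effect and reference inhibitor wells for full effect; higher means more IMPase inhibition seen as more IP1 and lower FRET ratio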
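CHO-M1 cells (CHO stably expressing M1 receptor), compound up to 46 uM final, stimulated with carbachol (50 uM as added) in buffer with 50mM LiCl, pH 7.4, 30 min at 37C. Cytosolic IP1 read by TR-FRET; AC50 from Hill fits.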
ALDH1A1 inh = blocks purified human ALDH1A1 activity; P00352; Purified ALDH1A1, NADH fluorescence, propionaldehyde substrate; Potency, µM (highest dose often 75.3 µM), without a hit: top-dose activity, negative = inhibition, usual class: inhibitors; 220,000 tested, 7.3% active; AID 1030;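 further: potency means the concentration at half of the fitted maximal effect; plate controls were no enzyme wells and a reference inhibitor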
Target sequence (P00352 whole entry, looked up): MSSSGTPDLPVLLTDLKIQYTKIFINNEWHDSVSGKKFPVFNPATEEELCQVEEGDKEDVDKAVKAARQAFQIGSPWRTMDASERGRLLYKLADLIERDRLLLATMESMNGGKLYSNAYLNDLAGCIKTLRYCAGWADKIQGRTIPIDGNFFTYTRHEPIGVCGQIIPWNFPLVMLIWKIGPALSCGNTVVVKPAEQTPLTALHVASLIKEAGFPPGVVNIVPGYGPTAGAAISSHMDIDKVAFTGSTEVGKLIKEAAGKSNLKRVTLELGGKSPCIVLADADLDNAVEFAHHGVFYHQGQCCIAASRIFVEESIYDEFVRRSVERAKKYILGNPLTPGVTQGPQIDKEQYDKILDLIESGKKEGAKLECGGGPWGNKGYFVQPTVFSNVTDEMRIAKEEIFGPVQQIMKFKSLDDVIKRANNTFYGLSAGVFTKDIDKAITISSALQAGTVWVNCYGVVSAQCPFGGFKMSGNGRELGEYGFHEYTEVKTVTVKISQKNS
Lamin A splicing = LMNA splicing modulation; HeLa LMNA splicing GFP/RFP minigene ratio, 48 h; Potency, µM (series often up to 46.1 µM), for inactives: at the top dose ratio change, negative = inhibition, hits mostly inhibitors; 200,000 tested, 0.01% active; active means well fitted inhibition curve with a large enough effect in the signal ratio, with a control signal flat, not every such curve was filed as active; inconclusive means small, poorly fitted or top-dose-only effect, or effect the other way, or a change in a side signal; the % refers to the signal ratio; further: potency means the concentration at half of the fitted maximal effect
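S3 HeLa stable clones carrying a lamin A-EGFP splicing minigene plus DsRed2 were seeded at 600 cells/well in Opti-MEM with 2% FBS, pin-dosed and incubated 48 h at 37°C. Acumen cytometry (488 nm) gave the GFP/RFP total-intensity ratio.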
Starred values were filed as active, the others as inactive; ? = inconclusive; · = no result shown; [ ] = another dose, or the depositor's remark. Unless noted, the call rests on the fitted dose curve; in most records, active means well fitted inhibition curve with a large enough effect (not every such curve was filed as active); inconclusive means small, poorly fitted or top-dose-only effect, or another doubt; inactive means no such curve, though single readings can be large or run the other way. Unless noted, on the % scale 0 is the no-effect control and ±100 the full control effect.

SMILES	KinaseGlo FLuc	HPGD block	PNC inhibitor	IMPase inh	ALDH1A1 inh	Lamin A splicing
Cc1ccc(S(=O)(=O)CC#CCOC(=O)c2ccc([N+](=O)[O-])cc2)cc1	2.0%	12.6µM*	?	3.2	1.12µM*	?
O=c1cnc2cnc(N3CCOCC3)nc2n1C[C@H]1CCCO1	-1.6%	?	·	·	?	·
CCCCn1c(SCc2ccc(C(=O)OC)o2)nc2cc(S(N)(=O)=O)ccc21	-3.2%	-24.6%	-18.6	6.8	25.1µM*	?
COC(=O)c1ccc(Sc2ccccc2NS(=O)(=O)c2ccc(C)cc2)nc1	-3.5%	-0.3%	34.9	-2.7	28.2µM*	-0.9%
CCOC(=O)c1c(NC(=O)CSc2nnc(CNc3ccc(F)cc3)o2)sc(C)c1C	1.3%	-19.7%	-4.1	5.5	?	7.9%
COc1ccc(NC(=O)CSC2=Nc3ccccc3C3=NC(CCC(=O)NCc4ccco4)C(=O)N23)cc1 (centres undefined)	·	·	·	·	·	-6.4%[46 µM]
CCCc1cnc2c(c1SCC(=O)N(C)c1ccccc1)c(=O)n(C)c(=O)n2C	·	·	·	·	·	0.7%[46 µM]
O=[n+]1c2c(n([O-])c3cc(F)c(N4CCCC4)cc31)CCCC2	-10.4%	-11.9%	?	-5.0	20µM*	3.7%
COc1ccccc1-c1ccc(/C=C2/C=C(C)OC2=O)o1	1.8%	?	-113.4*	·	?	5.5%
Cn1nc(-c2ccc(OCC(=O)Nc3ccc(Cl)cc3)cc2)c2ccccc2c1=O	·	·	·	2.6	·	·
O=C(CSc1ccc2nnc(-c3ccc(Cl)cc3)n2n1)N1CCCc2ccccc21	-0.8%	?	?	?	-8.3%	-20.0%
Cc1ccn2c(Nc3ccc4c(c3)OCCO4)c(-c3ccc(N(C)C)cc3)nc2c1	·	·	·	0.4	·	·
C/C(=N\NC(=O)c1ccncc1)C12CC3CC(CC(C3)C1)C2	-1.5%	-9.4%	-118.2*	·	?	-4.3%
Fc1ccc(-c2nn3c(C4COc5ccccc5O4)nnc3s2)cc1 (centres undefined)	0.4%	28.2µM*	26.8	-3.2	31.6µM*	3.3%
CC(OC(=O)c1cccs1)C(=O)NCc1ccco1 (centres undefined)	11.4%	-24.8%	?	-4.0	13.1%	5.0%
C=CCNC(=O)CSc1cc([N+](=O)[O-])cc(S(=O)(=O)Cc2ccccc2)c1	1.5%	?	13.8	·	4.47µM*	9.5%
CCn1c(CNc2ccc(F)cc2)nnc1SCC(=O)OC1CCCCC1	-2.1%	15.8µM*	-113.7*	1.5	?	-1.5%
COc1ccccc1N1CCN(C(CNC(=O)C2CCCCC2)c2cccnc2)CC1 (centres undefined)	-1.2%	5.3%	?	13.8	3.4%	?
CCOc1ccc(-c2ccc(SCC(=O)N3CCN(c4ccccc4)CC3)nn2)cc1	1.6%	-3.7%	49.9	-7.7	17.8µM*	-1.5%
CCOC(=O)C(C)CC(C)C(=O)N1CCOCCOCCN(C(=O)C(C)CC(C)C(=O)OCC)CCOCC1 (centres undefined)	1.8%	-3.6%	-8.9	-1.4	-5.2%	1.5%
Cc1cccc(Nc2ccccc2)c1	-2.2%	-12.6%	?	-3.4	12.0%	3.8%
Cc1ccc(OCC(=O)N/N=C/c2ccco2)cc1	-11.9%	-23.5%	12.6	2.3	28.2µM*	15.7%
O=C(CSC(=S)N1CCCCC1)Nc1ncc2c(n1)CC(c1ccco1)CC2=O (centres undefined)	·	·	·	·	3.98µM*	·
O=C(NC1CC(=O)N(c2cccc(F)c2)C1)C1CC1 (centres undefined)	·	·	·	·	·	-6.4%[46 µM]
O=C(NCc1ccccc1)c1cccc(NS(=O)(=O)c2cccc3cccnc23)c1	1.2%	-1.8%	14.2	·	0.501µM*	-5.1%
SMILES	KinaseGlo FLuc	HPGD block	PNC inhibitor	IMPase inh	ALDH1A1 inh	Lamin A splicing
S=c1[nH]nc(-c2ccc3ccccc3n2)n1-c1ccc(Cl)cc1	0.1%	10µM*	-5.6	-18.5	?	-3.8%
N=C1S/C(=C\c2cn[nH]c2-c2ccc(F)cc2)C(=O)N1c1ccccc1F	-2.7%	12.6µM*	?	-4.4	4.5%	-23.7%
CC(C)(C)C(=O)[C@@H]1[C@@H]2C(=O)N(Cc3ccccc3)C(=O)[C@@H]2[C@H]2c3ccccc3C=CN12	-0.8%	-14.8%	?	-4.2	?	?
CCCCOc1ccccc1Cn1c(=O)sc2ccccc21	·	·	·	-15.9	·	·
COc1ccc(N2C(=O)CC(Sc3ccccc3C(=O)O)C2=O)c([N+](=O)[O-])c1 (centres undefined)	0.6%	·	·	·	1µM*	?
O=C(Nc1ccc(OCc2ccccc2)cc1)c1ccccc1	-10.1%	·	·	·	7.2%	-3.7%[46 µM]
O=C(c1ccncc1)N1CCC[C@@]2(CCN(c3ccccn3)C2)C1	-2.9%	-8.1%	·	·	-0.1%	·
COc1ccc(OC)c(/C=C/C(=O)N2CCCc3ccccc32)c1	9.6%	·	·	·	?	·
S=c1[nH]nc(-c2ccccn2)n1/N=C/c1ccc(Cl)cc1	·	·	·	·	0.2%	·
COc1ccc(CC(=O)N2CCN(C(=O)c3ccco3)CC2)cc1	-1.5%	?	6.8	12.9	20µM*	-1.2%
COc1ccc(C2(N3CCN(c4cccc(C)c4C)CC3)C(=O)c3ccccc3C2=O)cc1	·	·	·	11.1	·	·
COc1ccc(-n2c(=O)cnc3cnc(N4CCNCC4)nc32)cc1	-2.0%	-24.1%	·	·	?	·
CCOC(=O)c1c(NC(=O)COc2ccc(Cl)cc2C)sc(C(C)=O)c1C	·	·	·	-3.8	·	·
COc1cc(/C=N/NC(=S)Nc2cccc(S(=O)(=O)N(C)C)c2)cc(OC)c1O	-2.9%	-26.4%	?	7.3	22.4µM*	?
CN(C(=O)COC(=O)c1ccccc1SCC(=O)NC1CCCCCCC1)C1CCS(=O)(=O)C1 (centres undefined)	-0.8%	?	?	·	?	1.5%
Cn1c(SCC(=O)Nc2ccc3nc(SCC(=O)N4CCCC4)sc3c2)nnc1-c1ccc(N)cc1	-1.6%	8.91µM*	16.6	4.7	12.6µM*	17.4%
Cc1ccc(O)c(C(=O)c2cnc3c(c2)CN(CCC(C)C)C(=O)N3)c1	-4.4%	-20.2%	0.9	-3.5	?	?
CN(C)S(=O)(=O)c1cccc(NC(=S)Nc2ccc(Cl)cc2Cl)c1	5.3%	?	?	-1.6	12.6µM*	-9.7%
CCN(CC)c1ccc(N=Cc2ccc(N(CC)CC)cc2O)cc1	15.0%	-6.6%	?	14.0	1.78µM*	?
O=C(O)c1ccc(COc2ccccc2Cl)cc1	1.9%	12.6µM*	-1.4	-3.0	-12.3%	9.9%
Cc1ccc(NC(=O)C(Nc2cccc(C)c2)c2ccccc2)cc1 (centres undefined)	-1.8%	-13.1%	16.2	·	28.2µM*	?
CCn1c(SCc2ccc(C)cc2)nnc1-c1cnccn1	-2.3%	-15.3%	?	1.3	-3.4%	7.9%
CCc1ccc(S(=O)(=O)NC(=S)Nc2ccccc2)cc1	·	·	·	·	31.6µM*	·
